A selection: hits, their analogues and other compounds. The true share with any hit is near 4.3%.
BoNT A protease: inhibitors of Botulinum neurotoxin A light chain protease. multiplex microsphere protease substrate cleavage, flow cytometry. inhibition, % at 10 µM. actives 0.17% (n = 360,000); further: plate controls were buffer without enzyme for full effect and enzyme alone for no effect
Bead autofluor: flagged as autofluorescent in microsphere protease counterscreen; compound autofluorescence counterscreen, microsphere flow cytometry; hits give high values; fluorescence intensity (test concentration not listed); actives 3.1% (n = 360,000); AID 624483; in the data active means fluorescence intensity above about 16000; inconclusive means no clear call, values can overlap the other calls
BoNT-F LC inh: inhibitors of Botulinum neurotoxin F light chain protease. actives 0.22% (n = 360,000). Multiplex microsphere protease cleavage assay, flow cytometry. inhibition, % at 10 µM; in the data active means inhibition above about 35%, passing the limit was not always enough; inconclusive means no clear call, values can overlap the other calls; further: plate controls were buffer without enzyme for full effect and enzyme alone for no effect
PfHsp40 yeast: compounds rescuing yeast from Plasmodium falciparum HSP40 toxicity. S. cerevisiae expressing PfHsp40, growth rescue, ATP luminescence. growth rescue, % at 12.5 µM. actives 0.68% (n = 340,000). AID 504582; in the data active means growth rescue above about 28%, passing the limit was not always enough; inconclusive means no clear call, values can overlap the other calls;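 further: yeast W303a lacking pdr1 and pdr3 grown in galactose medium; growth measured after three days at 30 °C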
Anthrax LF inh2: blocks Bacillus anthracis lethal factor protease | P15917 | actives 0.12% (n = 360,000) | multiplex microsphere protease cleavage assay, LF | AID 588501 | inhibition, % at 10 µM; further: plate controls were buffer without enzyme for full effect and enzyme alone for no effect
MazF activator: MazEF (E. coli) toxin RNase activation | activation, % at 20 µM | P0AE70 | actives 0.32% (n = 350,000) | FAM/BHQ RNA-DNA oligo cleavage fluorescence, 5 h; in the data active means activation above about 50%
Target sequence (P0AE70 whole entry, looked up): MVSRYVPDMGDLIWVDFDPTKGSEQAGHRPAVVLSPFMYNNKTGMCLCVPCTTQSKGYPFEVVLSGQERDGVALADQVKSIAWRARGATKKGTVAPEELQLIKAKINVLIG
The depositor's hits bear a star; ? = inconclusive; · = no result shown. Unless noted, no stated cut-off is given here; in the data, active means inhibition above about 30%; inconclusive means no clear call, values can overlap the other calls; inactive means below that.

SMILES | BoNT A protease | Bead autofluor | BoNT-F LC inh | PfHsp40 yeast | Anthrax LF inh2 | MazF activator
O=C(CCC1CCCN(C(=O)Cn2cnnn2)C1)NCc1ccccc1F (stereo unspecified) | 0 | 3861 | -6 | 0 | -2 | 13
c1ccc(Cn2ccc(-c3cnc(-c4ccccc4)s3)n2)cc1 | 1 | 2094 | 0 | 69* | -3 | 3
O=C1CN(S(=O)(=O)c2cc(Cl)ccc2Cl)CCN1 | 1 | 3369 | -3 | -1 | -2 | 5
O=C(c1ccccc1)N1C(=O)C(c2ccccc2)Oc2ccccc21 (stereo unspecified) | 0 | 4406 | ? | 234* | -7 | -18
CCOc1ccc(OCCOC(=O)CN(C)S(=O)(=O)c2ccc(NC(C)=O)cc2)cc1 | 0 | 5175 | ? | 0 | 0 | -3
CC1(C(=O)NC2CCCCC2)CCC(=O)N1Cc1cccs1 (stereo unspecified) | 0 | 5138 | -3 | 0 | 3 | 6
COc1ccc(C)cc1NC(=O)c1ccc(N(C)S(C)(=O)=O)cc1 | 0 | 3139 | -10 | 2 | -3 | 1
COc1cccc(N2C(=O)[C@H]3C(C(=O)c4cnccn4)=NN[C@H]3C2=O)c1 | 0 | 5301 | 14 | 0 | 4 | -61
Cc1ccc(C)c(S(=O)(=O)c2c(C)cc(C)nc2Cl)c1 | -1 | 3252 | 10 | -1 | -9 | 4
COc1ccc(NC(=O)c2ccc(-n3cccn3)nc2)cc1 | 2 | 22260* | 6 | 1 | -2 | 4
CCCNC(=O)CC(NS(=O)(=O)c1ccc(Cl)cc1)c1ccco1 (stereo unspecified) | 0 | 2792 | 11 | 124* | 0 | 4
CCc1cc(C(=O)NNC(=S)NCc2ccccc2)cs1 | 0 | 11564 | 1 | 0 | -1 | -1
Nc1c(CNCc2nnn(Cc3ccccc3)c2N)nnn1Cc1ccccc1 | 0 | 2983 | -9 | · | -1 | 8
CCN(CC)CCCNC(=S)N(Cc1cccnc1)Cc1cc2cc(C)ccc2[nH]c1=O | -1 | 4307 | -12 | -1 | -4 | 9
[O-][N+]1=c2ccc(Nc3ccccc3)cc2=NC12CCCCC2 | -1 | 16589* | -15 | 0 | -8 | 0
COc1ccc(S(=O)(=O)NC2CCCCC2)cc1F | -5 | 6324 | -10 | 0 | -3 | -3
CC(C)(C)n1nnnc1C(c1ccccc1)N1CCN(C(=O)C2CCCO2)CC1 (stereo unspecified) | 0 | 5555 | 5 | · | 1 | ·
O=C(CNC(=O)c1ccco1)OCC(=O)c1ccc(Br)cc1 | -8 | 3616 | -31 | 0 | 5 | 3
CCN(CC)c1ccc(NC2CC(=O)N(CCc3ccc(OC)cc3)C2=O)cc1 (stereo unspecified) | 0 | 3991 | -3 | 2 | -8 | 60*
Clc1ccc(OCc2nnc(SCc3nnc(-c4ccccc4)o3)o2)c(Cl)c1 | -2 | 17010* | -4 | 8 | 0 | -7
O=C(Nc1ccc2c(c1)OCCO2)C(c1cc2ccccc2o1)N1CCC(Cc2ccccc2)CC1 (stereo unspecified) | 1 | 6673 | -2 | · | -6 | ·
CCOC(=O)N1CCN(c2cc3[nH]c(=S)[nH]c3cc2F)CC1 | 8 | 21312* | 8 | 0 | 0 | -8
CCOC(=O)c1[nH]c2ccc(C)cc2c1N | 0 | 22785* | -3 | 1 | 1 | 7
COc1cc2cc(/C=C/C(=O)c3ccco3)c(Cl)nc2cc1OC | 7 | 4079 | 9 | 0 | 4 | 267*
CN(C)S(=O)(=O)N1CCN(c2ccc(Cl)cc2)CC1 | 0 | 16470* | 0 | 1 | -2 | 5

Bioassay records deposited in PubChem BioAssay by several laboratories.
